Screen size: about 360,000 compounds; about 7,500 (2.1%) were called active. Roughly 8% stayed inconclusive and do not appear here. The entries come from a sample that favours actives as a whole. More than one record can exist for a structure, and the calls need not agree. A number with no mark means an inactive call. Calls follow the shape of the dose curve; as a rule, active = well fitted cell-killing curve with a large enough effect; inconclusive = small, poorly fitted or top-dose-only effect, or effect the other way, or another doubt; inactive = no such curve, though single readings can be large or run the other way.
experiment: qHTS for induction of synthetic lethality in tumor cells producing 2HG: qHTS for the HT-1080-IDH1KD cell line; settings: HT-1080 IDH1 knockdown viability, ATP luminescence, 48 h; series mostly up to 46.1 µM; activity, negative = toxicity: at the top concentration;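 as to activity, negative = toxicity: 0% = DMSO wells and -100% = cell-free medium wells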
Outline: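 Knockdown cells (IDH1KD HT-1080) received compounds 2 h after plating at 750 cells/well and were kept 48 h at 37 °C in 5% FBS RPMI. A CellTiter-Glo luminescence read gave % activity for curve fitting.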
Potency is read from the fitted curve at half-maximal effect.

Structure (SMILES)	Potency	activity, negative = toxicity [%]
COc1ccccc1-n1nnnc1SCC(=O)NC(=O)Cc1ccccc1		0.816
COc1ccc(-c2n[nH]c(C)c2-c2ccc(OC)c(OC)c2)c(O)c1	18.4 µM (active)	
Cc1ccc(C)c(NC(=O)CCC(=O)NNC(=O)c2cccs2)c1		18.3
O=C(N[C@H]1CC[C@H](CC(=O)N2CCCCC2)O[C@@H]1CO)c1cccc(F)c1		26
COC(=O)C1=C(Nc2ccc(C)cc2)C=C(C)C(C(=O)OC)C1c1ccc(F)cc1 (centres undefined)	11.2 µM (active)	
O=C1NC(O)CCN1C1CC(O)C(CO)O1 (centres undefined)		7.01
CCc1ccc([C@@H]2CC(=O)[C@@H]3CN(S(=O)(=O)c4ccc(C)cc4)[C@H](c4ccc(Cl)cc4)C[C@@H]3N2S(=O)(=O)c2ccc(C)cc2)cc1		23.1
COc1cc(F)ccc1-c1cc(C(=O)NCC2CCCCC2)[nH]n1		-0.877
O=C(CSc1nc(Nc2ccccc2)nc(N2CCOCC2)n1)Nc1cc(Cl)ccc1O	18.4 µM (active)	
N#Cc1ccc(-c2ccc3nccn3c2)cc1		19.2
COc1ccc(CNC(=O)Cc2ccc(-c3ccccc3)cc2)cc1OC	14.6 µM (active)	
Cc1ccc(C)c(NC(=S)NNC(=S)Nc2ccc(C(C)C)cc2)c1	23.1 µM (active)	
CCC(C(=O)OCC(=O)Nc1ccc(C(=O)Nc2ccc(OC)cc2)cc1)c1ccccc1 (centres undefined)	25.9 µM (active)	
NC(c1csc(NC(=O)Nc2cccc(C(F)(F)F)c2)n1)C1CCCCC1 (centres undefined)	14.6 µM (active)	
COC(=O)c1cn(CC(=O)NCc2cccs2)c2ccccc12		-28
O=C(CCl)N(Cc1cccc([N+](=O)[O-])c1)c1cccc(Cl)c1	4.61 µM (active)	
O=C(NCC(O)c1nc2ccccc2[nH]1)c1ccc(Br)cc1 (centres undefined)		-0.05
C[C@H]1CN([C@@H](C)CO)C(=O)CCCn2cc(nn2)CO[C@@H]1CN(C)S(=O)(=O)c1cccc(C#N)c1		13.6
CCc1ccccc1OCC(=O)Nc1nnc(C2CC2)s1		9.55
O=C(CCC(=O)OCc1ccc(Cl)cc1)Nc1ccccc1		0.564
COc1ccc(CCn2c3c(c(=O)[nH]c2=S)CN(C(C)C)CN3)cc1OC		-12.1
COc1ccccc1CCNC(=O)C(=O)NCCC1CCCCN1S(=O)(=O)c1cccs1 (centres undefined)		-23.9
O=C(Nc1cc(Br)ccc1F)c1nc[nH]c1C(=O)NCc1ccccc1		0.69
COc1ccc(C(=O)N2CCCCC2c2cc(C(=O)Nc3ccc(F)c(Cl)c3)no2)cc1 (centres undefined)		-2.02
O=C(c1cccc([N+](=O)[O-])c1)N1CCN(Cc2ccccc2)CC1		15.1

Structure (SMILES)	Potency	activity, negative = toxicity [%]
COc1ccc(NC(=S)NCc2cccs2)c(OC)c1		6.2
CCC(=C/c1sc2ccc3ccccc3c2[n+]1C)/C=C1\Sc2ccc3ccccc3c2N1C	5.17 µM (active)	
Cc1noc(C)c1C(=O)N1CCC1(C)C(=O)NS(=O)(=O)c1ccc(C#N)cc1 (centres undefined)		21.7
Cc1cccc(CN2CCN(C3CN(Cc4ccccc4)S(=O)(=O)C3)CC2)c1 (centres undefined)		-7.16
NC(c1ccccc1)c1csc(NC(=O)Nc2cccc(C(F)(F)F)c2)n1 (centres undefined)		-27
COc1ccc(-n2cc(CNC3CCOCC3)c(-c3cccc(F)c3)n2)cc1	18.4 µM (active)	
COc1cccc(OCCOc2cccc(/C=N/n3cnnc3)c2)c1		-5.79
CN1CN(C)c2ccc([N+](=O)[O-])c3cccc1c23		-10.4
Cc1ccc(C(=O)OCC(=O)NC2CCCCCCC2)cc1C		14.4
COC(=O)C[C@H]1C=C[C@@H](NS(=O)(=O)c2ccc(C)cc2)[C@@H](CO)O1		15.1
Cc1cccc(-c2nc(Nc3ccc(O)cc3)c3ccccc3n2)c1	11.6 µM (active)	
CC(C)(C)N1C(=O)c2c(C(=O)OCc3ccccc3)[nH]c(-c3ccccc3)c2C1=O		17.4
O=S1(=O)C[C@@H](N2CCN(CCO)CC2)[C@H](COCc2ccccc2)N1		-5.58
COc1cc(C(O)c2nc(-c3cnn(C)c3)cs2)ccc1F (centres undefined)		-2.77
O=C(NCc1nnnn1-c1ccc(Cl)cc1)c1ccc2c(c1)OCO2		-0.275
COc1ccc([C@H]2N[C@]3(CCCN(Cc4ccco4)C3=O)[C@H]3C(=O)N(C)C(=O)[C@@H]23)cc1		-1.26
CCOc1ccc(NS(=O)(=O)c2ccc(C(=O)NCC3CCCO3)cc2)cc1 (centres undefined)		3.49
CCOC(=O)C1=C(C)N=c2s/c(=C\C(=O)OC)c(=O)n2C1c1ccc(OC)cc1 (centres undefined)		3.8
Cc1onc(-c2ccccc2Cl)c1C(=O)OCC(=O)c1ccccc1		-18.5
Cc1ccc(C(=O)N/N=C/c2cccc3ccccc23)cn1		6.84
Cc1cccc(-c2cnc(C(O)c3cc(C)cc(C)c3)[nH]2)c1 (centres undefined)		-12.6
CC1(C(=O)Nc2ccc3c(c2)OCCO3)CCN1C(=O)Cc1cc(F)ccc1F (centres undefined)		3.34
CCCCN(C(C)=O)c1ccc2c(c1)C1CC2CCN1Cc1ccccc1 (centres undefined)		6.78
CCN1CCN(c2ccc([N+](=O)[O-])cc2C(=O)c2ccc(Cl)cc2)CC1	23.1 µM (active)	

— PubChem BioAssay AID686971 (National Center for Advancing Translational Sciences (NCATS), 2013)
